# Screens as filed in PubChem.
# The sample as a whole holds a higher share of hits than the screen did.
# AMA1-RON2 inh: inhibitors of Plasmodium falciparum AMA1-RON2 interaction; AlphaScreen AMA1-biotinylated RON2 peptide binding; Potency, µM (titrated, usually from 58.2 µM), without a hit: at the highest dose activity change, negative = inhibition, most hits filed as inhibitors; 360,000 compounds, 0.2% hits; AID 720542; active = well fitted inhibition curve with a large enough effect; inconclusive = small, poorly fitted or top-dose-only effect; inactive = no such curve, though single readings can be large or run the other way;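 note: potency is the fitted concentration of half-maximal effect; 0% = vehicle wells and -100% = peptide control; nearly all actives have a fitted effect of over 45% in size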
#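 AMA1 (3D7) with his tag at 25 nM final met compounds first, then biotinylated RON2 peptide at 25 nM; detection used donor plus acceptor beads, 10 µg/mL apiece, read by AlphaScreen after 30 min at room temperature.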
# Marburg entry inh: Marburg virus entry inhibition; Marburg virus pseudotyped entry inhibition, cell reporter; Potency, µM (top dose mostly 37.8 µM), for the others: at the highest dose activity change, negative = inhibition, usual class: inhibitors; 300,000 compounds, 1.8% hits; AID 540276; calls by dose curve; tested in HEK293 cells; note: potency is the fitted concentration of half-maximal effect; % is set by controls: 0 for no effect and ±100 for the full control effect
# Cycloheximide cs: counter-screen hit for Shiga toxin inhibitors, cycloheximide; cell reporter, cycloheximide protein synthesis inhibition counterscreen; max response, %; 300,000 compounds, 12% hits; in the data active = max response mostly above about 13%, no sharp cut-off; inactive = mostly below about 14%; note: read at 38.3 µM for the half of the compounds with a filed dose; 0% is about no effect
# Shiga toxin inh: inhibitors of Shiga toxin in Vero cells; Vero cells, Shiga toxin protein synthesis inhibition reporter; inhibition, % at 38.7 µM; 290,000 compounds, 9.2% hits; AID 2315; in the data active = inhibition mostly above about 28%, no sharp cut-off; inactive = mostly below about 43%; note: 0% is about no effect
# LASV entry inh: inhibitors of Lassa virus binding or cell entry; Lassa virus pseudotype entry inhibition, cell reporter; Potency, µM (series often up to 37.9 µM), for the others: at the top dose activity change, negative = inhibition, usual class: inhibitors; 300,000 compounds, 1.2% hits; AID 540256; calls by dose curve; tested in HEK293 cells; note: potency is the fitted concentration of half-maximal effect; % is set by controls: 0 for no effect and ±100 for the full control effect; nearly all actives have a fitted effect of over 50% in size
# * marks the source's active call; other numbers are inactive results; ? = inconclusive; / = not tested or not shown; ! = a repeat was not active; [ ] = another dose, or the depositor's remark.
SMILES,AMA1-RON2 inh,Marburg entry inh,Cycloheximide cs,Shiga toxin inh,LASV entry inh
COc1ccc(N(C(=O)CNS(=O)(=O)c2ccccc2)C(C(=O)NCc2ccco2)C(C)C)cc1 (stereo not given),-3%,-17%[46.1 µM],0,4,-10%[46.1 µM]
O=C(Cc1ccccc1)Nc1ncccn1,54%,/,/,/,/
Cc1cc(C(=O)COC(=O)c2ccc[nH]c2=O)c(C)n1-c1ccccc1,-15%,?,23,24,?
COc1ccc(NC(=O)C2CC(=O)N(CCc3ccc(Cl)cc3)C2)cc1 (stereo not given),11%,-12%,-1,2,?
COc1ccc(C(=O)CSc2nnn(-c3cccc(NC(C)=O)c3)n2)cc1,12%,-12%[46.1 µM],52*,73*,-2%
CN(C)c1ccc(/C=C2/C[N+](C)(C)C/C(=C/c3ccc(N(C)C)cc3)C2=O)cc1,22µM*,-1%,/,/,?
CCOc1ccc(C(=O)NCC(=O)N2CCCC2)cc1,29%,2%[46.1 µM],18,50*,1%
CC(C)[C@H](NC(=O)OCc1ccccc1)C(=O)N[C@H](C=O)Cc1ccccc1,/,0.65µM*,/,/,7%
CN(Cc1ccc(Cl)cc1)C(CCc1ccccc1)C(=O)NC1CCCCC1 (stereo not given),7%,/,/,/,/
CN(C)C=Nc1ncc2c3ccccc3n(CCN(C)C)c2c1C#N,-2%,11µM*,-5,-12,-19%
S=C(Nc1ccc(Cl)cc1)Nc1cccc2cnccc12,-9%,?,18,19,?
Cc1cc2cc3c(cc2nc1SCC(=O)N1CCCC1)OCCO3,-1%,?,-4,-3,-7%
CCOC(=O)c1cnn(-c2cc(C)nc3c(-c4ccccc4)cnn23)c1N,-6%,?,16,19,10%
Cc1ccc(NC(=O)N(Cc2ccco2)Cc2cc3cc(C)cc(C)c3nc2Cl)cc1,/,0%,27*,48*,/
O=C(Nc1ccccc1)NC1(C(=O)NCc2ccc3c(c2)OCO3)CCCCC1,34%,-6%,2,-6,3%
O=C(NCCO)/C(=C/c1ccc2c(c1)OCO2)NC(=O)c1ccc(Br)cc1,14%,-6%[46.1 µM],41*,74*,-5%
CCOC(=O)C(=CNc1cc(Cl)c(-c2ccco2)c(Cl)c1)C(=O)OCC,-7%,/,-2,-6,/
COC(=O)c1ccc(NC(=S)NCc2ccco2)cc1,-5%,-29%[46.1 µM],12,29,-26%
Cc1ccc(Nc2nc(=O)c3cccnc3s2)c(Br)c1,16%,?,19*,32,?
S=C(NN=Cc1ccc2c(c1)OCO2)NN=Cc1ccc2c(c1)OCO2,35%,?,/,/,?
C=CCOc1ccc(Br)cc1/C=N/O,2%,-18%,-6,-32,13%
CC1=CC(C)(C)Nc2ccc(OC(=O)c3cccnc3)cc21,-12%,?,27*,94*,?
CC(=NCCc1ccccc1)c1c(O)n(C)c(=O)n(C)c1=O,1%,-8%[46.1 µM],-1,9,8%[46.1 µM]
Brc1ccc2c(c1)CN1CCCC1=N2,-1%,-3%,-3,-12,/
COc1ccc(NC(=O)COC(=O)C2CC(=O)N(CCc3ccc(OC)c(OC)c3)C2)cc1Cl (stereo not given),10%,/,/,/,/
SMILES,AMA1-RON2 inh,Marburg entry inh,Cycloheximide cs,Shiga toxin inh,LASV entry inh
CC(C)(C)c1ccc(OCC(=O)Nc2ccc(-c3nc4cccnc4o3)cc2)cc1,3%,29%,9,12,15%
Clc1cnc(Oc2ccc(Oc3ncc(Cl)cc3Cl)cc2)c(Cl)c1,1%,1µM*!,15,2,?
O=C(Nc1ccc(-c2cn3ccccc3n2)cc1)c1ccc(Cl)cc1,1%,1%,-9,9,1%
COc1cc(/C=C/C(=O)Nc2ccc(OC)c(S(=O)(=O)N3CCOCC3)c2)ccc1OC(F)F,-1%[11.6 µM],?,/,/,13µM*
COc1ccc(NC(=O)CSc2nc3ccccc3n2CC(=O)N2CCCC(C)C2)cc1 (stereo not given),/,/,/,/,-20%[46.1 µM]
Cc1ccc(Nc2nc(N)nc(CN3CCN(C)CC3)n2)cc1,10%,-2%,32*,81,?
NC(=O)C1=C[C@H](C2CCCCC2)C[C@H](OCc2ccc(CO)cc2)O1,-2%,/,50*,63*,/
Cc1ccccc1C[n+]1cccc2ccccc21,5%,/,/,/,/
CC(=O)c1cccc(NC(=O)c2noc3c2CCc2ccccc2-3)c1,1%,/,35*,66*,/
Cc1ccc(/C=C/C(=O)c2ccc(N3CCOCC3)cc2)s1,-28%,?,27*,83,?
Cc1ccccc1C(=O)OCc1cc(=O)n2nc(-c3cccs3)sc2n1,/,/,/,/,27%[46.1 µM]
C=CCn1c(C)csc1=Nc1ccccc1C,?,26%[46.1 µM],30*,75,?
Cc1cc(NC(=O)c2noc3c2CCCC3)no1,6%,13%,22*,31*,-46%[14.3 µM]
O=C1c2ccccc2C(=O)N1Cc1nc(-c2ccccc2)no1,5%,17%,-1,-3,8%
O=C(CCc1ccccc1)Nc1cc2c(cc1Cl)OCCO2,0%,-15%,47*,80*,-25%
CCCNC(=O)C1(C)CCN1C(=O)Cc1ccc(C(C)(C)C)cc1 (stereo not given),3%,/,/,/,/
CSc1nc(C(C)C)ccc1CNC(=O)CC(C)c1ccccc1 (stereo not given),5%,?,-1,-9,-12%[46.1 µM]
O=C(/C=C/c1cccs1)NC1CCCC1,10%,-14%[46.1 µM],18,48*,-10%[46.1 µM]
CCN(CC)CCCn1c(C)cc2c(c1=O)C(c1cccc(Cl)c1)C(C#N)=C(N)O2 (stereo not given),7%,11µM*,-3,1,?
COc1cccc(CNC(=O)C(Cc2ccccc2)NS(=O)(=O)c2ccc3c(c2)CCN3C(C)=O)c1 (stereo not given),/,?,/,/,1%[46.1 µM]
Cc1cc(C)cc(-n2c(SCC(=O)Nc3ccccc3F)nc3c(oc4ccccc43)c2=O)c1,/,-27%[46.1 µM],/,/,/
Oc1ccc2ccccc2c1N=Nc1ccccc1F,10µM*,/,4,21,/
O=[N+]([O-])c1ccc(-c2nc(=S)c3c(o2)CCCC3)cc1,4%[11.6 µM],?,12*,16,15%
C[C@H]1CN([C@@H](C)CO)C(=O)c2cc(Br)cnc2O[C@H]1CN(C)C(=O)Cc1ccccn1,0%,/,/,/,/
Cc1ccnn1CC(=O)N/N=C/c1ccc2c(c1)OCO2,12%,?,18*,37,-1%
SMILES,AMA1-RON2 inh,Marburg entry inh,Cycloheximide cs,Shiga toxin inh,LASV entry inh
NC(=O)C1CCN(Cc2cccc(OCc3ccccc3)c2)CC1,0%,-16%,0,5,-1%
COc1ccc(/C=N/NC(=O)CSc2ccccn2)cc1OC,-6%,18%[46.1 µM],23*,30*,-4%
CCn1nnnc1SCC(=O)Nc1ccc(OC)cc1,14%,-18%[46.1 µM],13,34*,20%
Cc1cccc(N(C(=O)CCC(=O)Nc2nccs2)C(C(=O)NC(C)(C)C)c2ccc(O)cc2)c1 (stereo not given),-8%,2.8µM*,-1,11,?
CC(C)CC(COCc1ccc(F)cc1)N1CCN(C(=O)c2cccc(C(F)(F)F)c2)CCC1=O (stereo not given),5%,?,-4,-13,21µM*
Cc1ccc(CCNC(=O)Cn2c(-c3cccs3)cc3ccccc32)cc1,/,/,/,/,7%[46.1 µM]
COc1cccc(C(=O)N2c3ccccc3Sc3ccccc32)c1,-21%,?,-2,13,?
O=C(COC(=O)c1ccccc1SCC(=O)N1CCCC1)Nc1ccccc1,-1%,17%[46.1 µM],17*,43,?
